According to ChEMBL document CHEMBL2218924, “A broad activity screen in support of a chemogenomic map for kinase signalling research and drug discovery” (Biochem J, 2013):

Tests used:
[1] = molecular target: T1, Ephrin type-A receptor 3 (Homo sapiens) (UniProt P29320); details: at 10 µM
T1 sequence (whole entry): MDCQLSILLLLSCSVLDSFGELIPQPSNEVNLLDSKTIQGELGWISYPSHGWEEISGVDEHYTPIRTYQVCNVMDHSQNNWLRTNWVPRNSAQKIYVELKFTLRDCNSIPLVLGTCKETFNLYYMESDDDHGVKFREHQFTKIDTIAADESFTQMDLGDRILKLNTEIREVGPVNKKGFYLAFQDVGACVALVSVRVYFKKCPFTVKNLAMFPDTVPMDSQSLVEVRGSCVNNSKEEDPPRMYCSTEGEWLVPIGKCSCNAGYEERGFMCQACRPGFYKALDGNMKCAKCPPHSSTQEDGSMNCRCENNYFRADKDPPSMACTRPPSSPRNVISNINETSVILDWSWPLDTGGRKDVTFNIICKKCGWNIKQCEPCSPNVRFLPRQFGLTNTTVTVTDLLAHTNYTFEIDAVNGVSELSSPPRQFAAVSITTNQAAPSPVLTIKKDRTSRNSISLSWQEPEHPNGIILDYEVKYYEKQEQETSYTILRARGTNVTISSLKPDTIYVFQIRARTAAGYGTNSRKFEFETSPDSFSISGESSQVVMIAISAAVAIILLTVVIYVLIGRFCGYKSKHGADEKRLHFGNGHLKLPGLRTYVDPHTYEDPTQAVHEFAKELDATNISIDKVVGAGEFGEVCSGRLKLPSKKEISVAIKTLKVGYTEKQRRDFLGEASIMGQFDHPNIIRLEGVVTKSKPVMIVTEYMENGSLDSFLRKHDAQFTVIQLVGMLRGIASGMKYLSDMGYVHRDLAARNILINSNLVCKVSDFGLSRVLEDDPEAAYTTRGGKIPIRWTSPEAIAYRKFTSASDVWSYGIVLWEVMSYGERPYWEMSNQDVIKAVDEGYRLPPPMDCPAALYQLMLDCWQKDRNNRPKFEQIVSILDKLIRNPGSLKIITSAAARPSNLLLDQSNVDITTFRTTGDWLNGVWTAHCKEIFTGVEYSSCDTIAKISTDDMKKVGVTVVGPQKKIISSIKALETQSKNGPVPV

[2] = molecular target: Ephrin type-A receptor 7 (Homo sapiens) (UniProt Q15375); details: at 1 µM
[3] = molecular target: Ephrin type-A receptor 7 (Homo sapiens) (UniProt Q15375); details: at 10 µM
[4] = molecular target: T2, Ephrin type-B receptor 1 (Homo sapiens) (UniProt P54762); details: at 1 µM
T2 sequence (whole entry): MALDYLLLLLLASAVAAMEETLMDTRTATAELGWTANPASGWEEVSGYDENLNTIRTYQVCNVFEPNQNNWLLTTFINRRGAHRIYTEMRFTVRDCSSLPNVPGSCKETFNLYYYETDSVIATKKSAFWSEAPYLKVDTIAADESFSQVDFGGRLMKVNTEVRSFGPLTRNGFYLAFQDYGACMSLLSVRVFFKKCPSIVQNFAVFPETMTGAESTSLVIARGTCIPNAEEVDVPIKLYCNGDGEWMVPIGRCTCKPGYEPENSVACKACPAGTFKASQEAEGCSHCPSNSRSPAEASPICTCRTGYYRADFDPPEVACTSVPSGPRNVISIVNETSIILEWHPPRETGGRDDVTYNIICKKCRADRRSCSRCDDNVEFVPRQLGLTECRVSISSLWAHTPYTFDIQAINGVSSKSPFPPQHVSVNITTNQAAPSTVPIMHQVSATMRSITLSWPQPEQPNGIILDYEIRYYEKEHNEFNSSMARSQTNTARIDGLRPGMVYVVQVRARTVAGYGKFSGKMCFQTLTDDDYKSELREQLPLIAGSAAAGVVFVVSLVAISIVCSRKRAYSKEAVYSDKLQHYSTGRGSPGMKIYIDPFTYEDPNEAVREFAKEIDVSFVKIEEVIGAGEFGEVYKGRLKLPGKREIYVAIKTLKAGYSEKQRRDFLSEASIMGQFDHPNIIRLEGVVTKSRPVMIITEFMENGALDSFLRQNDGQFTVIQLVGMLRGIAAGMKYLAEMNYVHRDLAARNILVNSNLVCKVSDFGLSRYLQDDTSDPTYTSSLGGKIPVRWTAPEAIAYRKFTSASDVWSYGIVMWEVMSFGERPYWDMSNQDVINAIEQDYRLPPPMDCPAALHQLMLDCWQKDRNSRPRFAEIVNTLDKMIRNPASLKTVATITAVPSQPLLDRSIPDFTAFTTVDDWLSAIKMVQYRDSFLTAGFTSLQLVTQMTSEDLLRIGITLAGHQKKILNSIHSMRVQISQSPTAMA

[5] = molecular target: T2, Ephrin type-B receptor 1 (Homo sapiens); details: at 10 µM
[6] = molecular target: T3, Ephrin type-B receptor 2 (Homo sapiens) (UniProt P29323); details: at 1 µM
T3 sequence (whole entry): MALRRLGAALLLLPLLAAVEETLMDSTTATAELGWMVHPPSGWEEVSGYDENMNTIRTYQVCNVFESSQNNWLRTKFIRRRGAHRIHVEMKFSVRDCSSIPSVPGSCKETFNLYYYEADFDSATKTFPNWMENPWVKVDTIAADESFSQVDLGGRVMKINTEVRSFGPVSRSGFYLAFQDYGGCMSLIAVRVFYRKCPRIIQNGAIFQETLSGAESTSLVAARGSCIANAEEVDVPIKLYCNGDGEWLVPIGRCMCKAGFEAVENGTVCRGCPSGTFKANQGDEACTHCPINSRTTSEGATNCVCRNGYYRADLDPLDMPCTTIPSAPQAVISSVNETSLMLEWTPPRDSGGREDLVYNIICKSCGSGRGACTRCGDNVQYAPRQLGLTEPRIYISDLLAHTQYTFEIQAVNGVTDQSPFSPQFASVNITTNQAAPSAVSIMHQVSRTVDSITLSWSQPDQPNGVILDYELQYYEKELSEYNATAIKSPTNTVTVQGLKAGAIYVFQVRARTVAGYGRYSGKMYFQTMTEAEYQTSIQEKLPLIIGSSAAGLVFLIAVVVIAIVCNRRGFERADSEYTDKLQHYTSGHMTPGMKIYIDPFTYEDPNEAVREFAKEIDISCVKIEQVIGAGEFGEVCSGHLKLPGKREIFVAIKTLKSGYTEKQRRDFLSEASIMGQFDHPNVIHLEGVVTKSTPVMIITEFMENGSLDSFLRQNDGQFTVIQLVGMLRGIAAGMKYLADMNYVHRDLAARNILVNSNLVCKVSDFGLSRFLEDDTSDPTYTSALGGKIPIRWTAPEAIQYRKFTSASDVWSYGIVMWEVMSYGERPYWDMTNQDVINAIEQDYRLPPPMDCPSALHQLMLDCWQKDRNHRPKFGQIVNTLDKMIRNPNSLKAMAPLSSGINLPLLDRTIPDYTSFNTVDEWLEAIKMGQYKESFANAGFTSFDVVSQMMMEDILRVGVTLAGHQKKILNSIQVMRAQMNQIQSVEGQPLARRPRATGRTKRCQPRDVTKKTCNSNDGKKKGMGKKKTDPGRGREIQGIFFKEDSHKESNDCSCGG

[7] = molecular target: T3, Ephrin type-B receptor 2 (Homo sapiens); details: at 10 µM
[8] = molecular target: T4, Ephrin type-B receptor 3 (Homo sapiens) (UniProt P54753); details: at 1 µM
T4 sequence (whole entry): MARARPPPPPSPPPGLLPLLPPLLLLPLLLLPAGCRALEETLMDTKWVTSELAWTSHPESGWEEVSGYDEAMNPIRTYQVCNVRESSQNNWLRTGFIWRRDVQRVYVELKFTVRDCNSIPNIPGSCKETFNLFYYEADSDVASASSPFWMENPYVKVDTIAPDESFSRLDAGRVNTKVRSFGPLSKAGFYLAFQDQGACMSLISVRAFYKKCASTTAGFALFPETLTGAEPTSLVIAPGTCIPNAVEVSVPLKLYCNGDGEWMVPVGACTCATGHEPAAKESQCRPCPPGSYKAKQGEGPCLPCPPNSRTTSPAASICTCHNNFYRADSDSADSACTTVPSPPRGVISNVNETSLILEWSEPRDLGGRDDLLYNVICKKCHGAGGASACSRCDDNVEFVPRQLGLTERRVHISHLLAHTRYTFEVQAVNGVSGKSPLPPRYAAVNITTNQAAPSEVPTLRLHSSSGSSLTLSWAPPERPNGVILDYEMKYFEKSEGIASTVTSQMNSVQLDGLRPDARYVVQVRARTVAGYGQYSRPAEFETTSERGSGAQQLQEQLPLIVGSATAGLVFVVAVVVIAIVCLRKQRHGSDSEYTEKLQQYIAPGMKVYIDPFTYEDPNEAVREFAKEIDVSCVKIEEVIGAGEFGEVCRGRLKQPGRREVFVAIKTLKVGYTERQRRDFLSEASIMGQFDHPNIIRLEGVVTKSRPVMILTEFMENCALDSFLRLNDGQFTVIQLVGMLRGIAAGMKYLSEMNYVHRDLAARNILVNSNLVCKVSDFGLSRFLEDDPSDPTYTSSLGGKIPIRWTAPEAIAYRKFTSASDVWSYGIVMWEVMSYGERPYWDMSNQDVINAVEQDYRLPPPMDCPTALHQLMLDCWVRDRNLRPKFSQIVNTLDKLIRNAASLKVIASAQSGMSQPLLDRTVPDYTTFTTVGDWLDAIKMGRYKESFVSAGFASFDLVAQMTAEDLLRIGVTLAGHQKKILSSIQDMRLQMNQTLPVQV

[9] = molecular target: T4, Ephrin type-B receptor 3 (Homo sapiens); details: at 10 µM
[10] = molecular target: Focal adhesion kinase 1 (Homo sapiens) (UniProt Q05397); details: at 1 µM
[11] = molecular target: T5, Ephrin type-A receptor 8 (Homo sapiens) (UniProt P29322); details: at 1 µM
T5 sequence (whole entry): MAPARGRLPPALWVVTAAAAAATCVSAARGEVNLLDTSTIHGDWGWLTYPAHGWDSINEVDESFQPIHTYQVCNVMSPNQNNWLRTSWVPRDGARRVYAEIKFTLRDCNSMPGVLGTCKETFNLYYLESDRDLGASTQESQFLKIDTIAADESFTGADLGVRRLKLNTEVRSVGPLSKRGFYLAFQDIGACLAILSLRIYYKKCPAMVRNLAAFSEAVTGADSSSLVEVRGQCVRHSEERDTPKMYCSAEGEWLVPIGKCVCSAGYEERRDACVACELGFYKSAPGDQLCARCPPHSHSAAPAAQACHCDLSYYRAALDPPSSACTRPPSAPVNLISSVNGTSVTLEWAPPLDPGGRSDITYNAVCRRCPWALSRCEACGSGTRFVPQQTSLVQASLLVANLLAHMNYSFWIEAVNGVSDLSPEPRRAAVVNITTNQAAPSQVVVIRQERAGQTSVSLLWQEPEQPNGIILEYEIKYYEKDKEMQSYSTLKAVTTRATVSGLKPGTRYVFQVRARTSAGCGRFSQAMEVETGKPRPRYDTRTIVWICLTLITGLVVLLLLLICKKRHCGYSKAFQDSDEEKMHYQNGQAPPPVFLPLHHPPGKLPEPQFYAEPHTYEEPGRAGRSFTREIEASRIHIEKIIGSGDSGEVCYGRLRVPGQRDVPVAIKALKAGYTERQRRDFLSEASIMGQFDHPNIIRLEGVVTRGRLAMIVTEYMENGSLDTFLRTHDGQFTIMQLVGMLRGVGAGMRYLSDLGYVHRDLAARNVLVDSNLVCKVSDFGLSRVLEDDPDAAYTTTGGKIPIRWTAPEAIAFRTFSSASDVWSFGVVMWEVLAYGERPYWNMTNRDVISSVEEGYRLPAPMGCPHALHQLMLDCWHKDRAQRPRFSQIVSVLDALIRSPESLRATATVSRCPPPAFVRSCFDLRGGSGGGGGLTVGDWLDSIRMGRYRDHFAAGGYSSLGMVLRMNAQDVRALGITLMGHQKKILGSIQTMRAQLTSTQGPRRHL

[12] = molecular target: T5, Ephrin type-A receptor 8 (Homo sapiens); details: at 10 µM
[13] = molecular target: T6, Ephrin type-B receptor 4 (Homo sapiens) (UniProt P54760); details: at 1 µM
T6 sequence (whole entry): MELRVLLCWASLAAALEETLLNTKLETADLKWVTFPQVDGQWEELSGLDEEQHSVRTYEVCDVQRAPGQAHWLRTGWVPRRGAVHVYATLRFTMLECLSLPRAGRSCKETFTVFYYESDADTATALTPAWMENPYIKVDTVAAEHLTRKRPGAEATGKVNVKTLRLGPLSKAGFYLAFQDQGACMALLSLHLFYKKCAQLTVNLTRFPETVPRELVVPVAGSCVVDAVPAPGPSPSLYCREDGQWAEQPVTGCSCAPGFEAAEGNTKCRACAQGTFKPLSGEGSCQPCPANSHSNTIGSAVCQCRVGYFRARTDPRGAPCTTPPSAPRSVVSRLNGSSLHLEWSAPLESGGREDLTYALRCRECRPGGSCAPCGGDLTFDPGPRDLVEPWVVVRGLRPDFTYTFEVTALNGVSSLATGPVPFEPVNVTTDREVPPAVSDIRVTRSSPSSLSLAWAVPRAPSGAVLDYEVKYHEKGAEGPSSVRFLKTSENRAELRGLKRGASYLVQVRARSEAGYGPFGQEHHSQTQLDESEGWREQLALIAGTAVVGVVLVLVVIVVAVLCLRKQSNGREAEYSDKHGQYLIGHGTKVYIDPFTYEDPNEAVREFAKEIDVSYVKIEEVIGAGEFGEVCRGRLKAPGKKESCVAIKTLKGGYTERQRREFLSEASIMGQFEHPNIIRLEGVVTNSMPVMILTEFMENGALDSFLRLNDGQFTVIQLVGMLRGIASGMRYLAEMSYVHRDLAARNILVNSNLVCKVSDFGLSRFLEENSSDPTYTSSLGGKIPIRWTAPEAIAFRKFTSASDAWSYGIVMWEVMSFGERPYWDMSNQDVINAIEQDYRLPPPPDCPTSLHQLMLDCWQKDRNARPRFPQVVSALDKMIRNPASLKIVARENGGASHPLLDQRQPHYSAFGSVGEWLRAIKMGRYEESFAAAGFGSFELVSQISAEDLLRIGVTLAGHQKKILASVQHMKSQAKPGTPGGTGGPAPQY

[14] = molecular target: T6, Ephrin type-B receptor 4 (Homo sapiens); details: at 10 µM
[15] = molecular target: Receptor tyrosine-protein kinase erbB-4 (Homo sapiens) (UniProt Q15303); details: at 1 µM
[16] = molecular target: Receptor tyrosine-protein kinase erbB-4 (Homo sapiens) (UniProt Q15303); details: at 10 µM

Sequence of Ephrin type-A receptor 7 (Homo sapiens) (Q15375 28-998 limits assumed): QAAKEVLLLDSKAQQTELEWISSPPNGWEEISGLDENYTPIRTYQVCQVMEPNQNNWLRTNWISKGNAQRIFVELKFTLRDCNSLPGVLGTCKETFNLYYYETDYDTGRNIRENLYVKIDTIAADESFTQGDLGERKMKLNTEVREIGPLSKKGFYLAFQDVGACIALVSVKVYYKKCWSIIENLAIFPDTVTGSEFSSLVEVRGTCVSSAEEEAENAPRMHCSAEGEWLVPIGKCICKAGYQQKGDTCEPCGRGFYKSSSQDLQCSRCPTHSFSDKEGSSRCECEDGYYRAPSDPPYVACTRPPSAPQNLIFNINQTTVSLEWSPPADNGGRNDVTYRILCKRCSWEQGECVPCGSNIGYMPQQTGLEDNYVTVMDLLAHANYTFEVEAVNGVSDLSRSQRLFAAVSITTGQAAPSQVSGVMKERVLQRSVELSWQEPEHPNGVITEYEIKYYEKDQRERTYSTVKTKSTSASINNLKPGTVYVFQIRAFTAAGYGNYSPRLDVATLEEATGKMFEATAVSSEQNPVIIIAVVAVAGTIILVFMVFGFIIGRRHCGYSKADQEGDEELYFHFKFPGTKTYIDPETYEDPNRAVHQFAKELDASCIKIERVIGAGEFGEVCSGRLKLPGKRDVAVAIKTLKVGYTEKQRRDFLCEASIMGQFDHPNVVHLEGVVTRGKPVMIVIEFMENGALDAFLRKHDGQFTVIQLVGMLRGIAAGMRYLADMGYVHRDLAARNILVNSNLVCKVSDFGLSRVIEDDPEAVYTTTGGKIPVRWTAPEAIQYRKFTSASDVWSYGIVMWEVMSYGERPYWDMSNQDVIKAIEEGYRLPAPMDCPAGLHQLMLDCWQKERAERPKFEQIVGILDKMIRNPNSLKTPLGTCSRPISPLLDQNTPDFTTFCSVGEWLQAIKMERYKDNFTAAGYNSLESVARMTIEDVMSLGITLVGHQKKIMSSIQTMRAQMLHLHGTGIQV
Sequence of Focal adhesion kinase 1 (Homo sapiens) (Q05397 2-1052 limits assumed): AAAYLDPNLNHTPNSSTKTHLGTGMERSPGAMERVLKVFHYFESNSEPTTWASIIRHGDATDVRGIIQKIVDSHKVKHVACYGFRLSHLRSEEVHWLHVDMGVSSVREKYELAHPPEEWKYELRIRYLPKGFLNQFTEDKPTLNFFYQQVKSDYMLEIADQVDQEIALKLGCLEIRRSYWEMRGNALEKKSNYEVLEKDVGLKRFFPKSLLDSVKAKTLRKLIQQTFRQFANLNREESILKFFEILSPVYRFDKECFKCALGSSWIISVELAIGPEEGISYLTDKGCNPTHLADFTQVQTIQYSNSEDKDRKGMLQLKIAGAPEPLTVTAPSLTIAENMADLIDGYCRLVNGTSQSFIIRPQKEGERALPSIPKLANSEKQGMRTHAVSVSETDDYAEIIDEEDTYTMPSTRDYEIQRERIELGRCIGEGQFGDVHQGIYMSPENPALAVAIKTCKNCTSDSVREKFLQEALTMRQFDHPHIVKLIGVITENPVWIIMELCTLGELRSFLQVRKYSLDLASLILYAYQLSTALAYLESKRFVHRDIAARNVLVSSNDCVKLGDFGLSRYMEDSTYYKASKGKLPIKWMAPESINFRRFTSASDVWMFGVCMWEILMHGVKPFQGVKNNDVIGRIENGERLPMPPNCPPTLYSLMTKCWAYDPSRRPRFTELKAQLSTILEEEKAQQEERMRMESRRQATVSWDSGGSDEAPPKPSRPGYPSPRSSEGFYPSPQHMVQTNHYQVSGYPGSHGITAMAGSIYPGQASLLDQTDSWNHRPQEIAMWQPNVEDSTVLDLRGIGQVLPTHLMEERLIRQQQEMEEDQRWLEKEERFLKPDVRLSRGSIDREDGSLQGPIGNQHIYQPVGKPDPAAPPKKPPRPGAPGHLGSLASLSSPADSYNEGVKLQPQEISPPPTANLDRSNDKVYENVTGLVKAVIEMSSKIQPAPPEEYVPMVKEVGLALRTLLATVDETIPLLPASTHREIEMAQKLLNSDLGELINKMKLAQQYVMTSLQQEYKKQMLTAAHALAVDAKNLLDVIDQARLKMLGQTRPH
Sequence of Receptor tyrosine-protein kinase erbB-4 (Homo sapiens) (Q15303 whole entry): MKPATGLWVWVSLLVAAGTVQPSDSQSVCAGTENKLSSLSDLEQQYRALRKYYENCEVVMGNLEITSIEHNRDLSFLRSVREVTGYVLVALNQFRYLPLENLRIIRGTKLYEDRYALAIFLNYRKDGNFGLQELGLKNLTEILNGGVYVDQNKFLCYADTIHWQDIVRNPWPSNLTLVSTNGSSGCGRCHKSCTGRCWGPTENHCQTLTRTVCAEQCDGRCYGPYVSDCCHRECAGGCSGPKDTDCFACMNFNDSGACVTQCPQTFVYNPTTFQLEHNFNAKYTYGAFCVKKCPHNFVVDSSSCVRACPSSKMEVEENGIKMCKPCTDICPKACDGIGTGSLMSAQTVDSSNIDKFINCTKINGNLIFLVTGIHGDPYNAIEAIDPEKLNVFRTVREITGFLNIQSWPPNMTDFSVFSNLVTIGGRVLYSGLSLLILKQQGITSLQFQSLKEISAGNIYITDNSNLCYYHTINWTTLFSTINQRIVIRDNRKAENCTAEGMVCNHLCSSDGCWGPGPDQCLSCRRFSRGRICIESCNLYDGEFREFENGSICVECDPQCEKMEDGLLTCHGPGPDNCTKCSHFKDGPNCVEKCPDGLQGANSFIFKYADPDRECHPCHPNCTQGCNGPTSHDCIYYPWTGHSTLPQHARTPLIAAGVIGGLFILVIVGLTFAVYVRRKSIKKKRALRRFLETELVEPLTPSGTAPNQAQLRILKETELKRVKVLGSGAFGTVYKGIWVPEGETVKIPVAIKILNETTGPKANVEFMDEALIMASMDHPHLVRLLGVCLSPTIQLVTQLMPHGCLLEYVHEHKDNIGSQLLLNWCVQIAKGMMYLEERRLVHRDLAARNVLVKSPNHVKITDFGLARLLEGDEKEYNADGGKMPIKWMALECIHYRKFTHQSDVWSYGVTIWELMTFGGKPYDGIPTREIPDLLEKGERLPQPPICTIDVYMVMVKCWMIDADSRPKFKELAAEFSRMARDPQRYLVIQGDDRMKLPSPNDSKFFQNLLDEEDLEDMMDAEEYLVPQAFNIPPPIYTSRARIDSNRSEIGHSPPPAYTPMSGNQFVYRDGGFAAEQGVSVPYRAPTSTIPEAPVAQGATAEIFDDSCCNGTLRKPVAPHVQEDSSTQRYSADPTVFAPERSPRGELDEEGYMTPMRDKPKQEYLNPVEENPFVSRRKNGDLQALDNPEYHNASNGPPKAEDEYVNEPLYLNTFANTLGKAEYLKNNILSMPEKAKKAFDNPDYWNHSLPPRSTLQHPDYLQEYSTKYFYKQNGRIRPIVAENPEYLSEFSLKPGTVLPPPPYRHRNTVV

| Compound | residual activity [1] | residual activity [2] | residual activity [3] | residual activity [4] | residual activity [5] | residual activity [6] | residual activity [7] | residual activity [8] | residual activity [9] | residual activity [10] | residual activity [11] | residual activity [12] | residual activity [13] | residual activity [14] | residual activity [15] | residual activity [16] |
| --- | --- | --- | --- | --- | --- | --- | --- | --- | --- | --- | --- | --- | --- | --- | --- | --- |
| Cn1c2ccccc2c2c3c(c4c5ccccc5n(CCC#N)c4c21)CNC3=O | 50% | 43% | 39% | 63% | 63% | 116% | 111% | 105% (inactive) | 118% | 33% |  |  |  |  |  |  |
| O=C(O)/C=C/c1cc(Br)c(Br)c(Br)c1Br | 79% | 109% | 92% | 101% | 89% |  |  |  |  | 98% | 100% | 99% | 105% | 90% | 59% | 45% |
